# Source: PubChem BioAssay (NCATS)
# Results filed as inconclusive are left out. A call without a number means that no potency is given here. Calls of active or inactive are those of the source. Calls follow the shape of the dose curve; as a rule, active = well fitted curve in the direction sought with a large enough effect; inconclusive = small, poorly fitted or top-dose-only effect, or another doubt; inactive = no such curve, though single readings can be large; an effect the other way counts as inactive or inconclusive.
# Assays:
# [1] = qHTS to identify inhibitors of the type 1 interferon - major histocompatibility complex class I in skeletal muscle: primary screen against the NCATS LOPAC collection (AID 1347405);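 also: human myoblasts with HiBiT tag on endogenous HLA-B stimulated by IFN-beta; lytic HiBiT luminescence reporting HLA-B protein level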; also: potency is read from the fitted curve at half-maximal effect
# Summary of the method: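 IFN-beta-stimulated (4 ng/ml) HLA-B HiBiT knock-in myoblasts, compound-treated 24 hrs up to 46 uM final; signal via LgBiT complementation and furimazine luminescence.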
# [2] = Validation qHTS assay for inhibitors of Activation Induced Cytidine Deaminase (AID): UDG Counterscreen signal (AID 1347427); also: potency is read from the fitted curve at half-maximal effect
# Summary of the method: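 Fluorescence at 560 nm excitation, 665 nm emission reports UDG signal after 250 mM NaOH (2x) addition and 30 min. Enzymes (AID 1 uM, UDG 2 U/mL, at 4/3x) preincubated 10 min with compound, then 4 h with 4x 250 nM DJC20/DJC23 substrate at room temperature.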
# [3] = target: Single-stranded DNA cytosine deaminase (Homo sapiens) (UniProt Q9GZX7); test: Validation qHTS assay for inhibitors of Activation Induced Cytidine Deaminase (AID): AID signal (AID 1347429)
# Sequence of Single-stranded DNA cytosine deaminase (Homo sapiens) (Q9GZX7 whole entry, looked up): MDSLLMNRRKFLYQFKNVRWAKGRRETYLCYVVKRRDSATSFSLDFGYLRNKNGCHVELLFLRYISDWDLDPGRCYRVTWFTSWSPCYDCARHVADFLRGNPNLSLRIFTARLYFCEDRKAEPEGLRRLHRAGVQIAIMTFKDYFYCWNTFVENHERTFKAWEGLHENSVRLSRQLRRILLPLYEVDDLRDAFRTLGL
# Summary of the method: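 Compounds (up to 114 uM final) are tested against AID plus UDG using DJC20/DJC23 FRET substrate. Reactions incubate 4 hr at room temperature, receive NaOH for 30 min, and are read at Ex 540/Em 590 nm.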
# [4] = qHTS for inhibitors of adenylyl cyclases using a fission yeast platform: a pilot screen against the NCATS LOPAC library (AID 1347410)
# Summary of the method: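 Read-out: fbp1-GFP fluorescence by laser scanning cytometry (488 nm laser), a gain of signal when AC/cAMP-PKA signalling is inhibited. Strain CHP2027 expressing AC9, GNAS and PDE4D2; compounds at up to 57 µM; 18 h, 30C.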
# [5] = qHTS to identify inhibitors of the type 1 interferon - major histocompatibility complex class I in skeletal muscle: primary screen against the NCATS Mechanism Interrogation Plate v5.0 (MIPE) Libary (AID 1347411); also: nearly all actives have a fitted effect of over 65% in size
# Summary of the method: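 IFN-beta-driven (4 ng/ml) HLA-B-HiBit expression in CRISPR-tagged C25cl48 myoblasts; compounds 11-pt, 1:3, max 46 uM, 24 hr exposure; lytic NanoLuc complementation luminescence.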
SMILES,Potency [1],Potency [2],Potency [3],outcome [4],outcome [5]
O[Si](CCCN1CCCCC1)(c1ccc(F)cc1)C1CCCCC1 (centres undefined),inactive,inactive,inactive,,
CN1C2CCC1CC(OC(c1ccccc1)c1ccccc1)C2 (centres undefined),inactive,inactive,inactive,,
O=C(O)C1=CCCNC1,inactive,inactive,inactive,,
Nc1nc2[nH]c(=O)cnc2c(=O)[nH]1,inactive,inactive,inactive,,
N=C(N)SCCc1cnc[nH]1,inactive,inactive,inactive,,
CN(C)C(=O)/N=N/C(=O)N(C)C,inactive,inactive,inactive,,
Oc1cc(O)c2c(c1)O[C@H](c1ccc(O)c(O)c1)[C@@H](O)C2,inactive,inactive,inactive,,
COc1ccccc1N1CCN(CCCCNC(=O)c2ccc3ccccc3c2)CC1,inactive,inactive,inactive,,
NCCS(=O)O,inactive,inactive,inactive,,
N[C@H](C(=O)O)c1cc(O)cc(O)c1,inactive,inactive,inactive,,
C[C@H]1CC2C3CCC4=CC(=O)C=C[C@]4(C)[C@@]3(Cl)[C@@H](O)C[C@]2(C)[C@@]1(O)C(=O)CO (some centres undefined),inactive,,inactive,,
CCCCC[C@H](CC(=O)NO)C(=O)N[C@H](C(=O)N1CCC[C@H]1CO)C(C)C,inactive,inactive,inactive,,
NC(C(=O)N[C@@H]1C(=O)N2C(C(=O)O)=C(Cl)CS[C@H]12)c1ccccc1 (some centres undefined),inactive,inactive,inactive,,
N=S(=O)(O)Cc1noc2ccccc12,inactive,inactive,inactive,,
CC(N)(Cc1ccc(O)cc1)C(=O)O (centres undefined),inactive,,inactive,,
CC(C)C[C@H](NC(=O)C1OC1C(=O)O)C(=O)NCCCCN=C(N)N (some centres undefined),inactive,,inactive,,
NC1CONC1=O (centres undefined),inactive,inactive,inactive,,
O=c1[nH]c(=S)[nH]c(-c2ccccc2)c1Cc1c(O)ccc2ccccc12,,inactive,inactive,inactive,
CCCn1c(=O)c2c(ncn2C)n(CCC)c1=O,inactive,inactive,inactive,,
CC(/C=C/c1cccc(Oc2ccc(F)cc2)c1)N(O)C(N)=O (centres undefined),inactive,inactive,inactive,,
C=C1C[C@@]23CC[C@H]4[C@@](C)(CCC[C@@]4(C)C(=O)OC4OC(CO)C(O)C(O)C4O)[C@@H]2CC[C@]1(OC1OC(CO)C(O)C(O)C1OC1OC(CO)C(O)C(O)C1O)C3 (some centres undefined),inactive,inactive,inactive,,
O=C1OC(=O)C2C3CCC(O3)C12 (centres undefined),inactive,inactive,inactive,,
CCC1(O)CC2CN(CCc3c([nH]c4ccccc34)[C@@](C(=O)OC)(c3cc4c(cc3OC)N(C=O)C3[C@]45CCN4CC=C[C@@](CC)([C@@H](OC(C)=O)[C@]3(O)C(=O)OC)[C@H]45)C2)C1 (some centres undefined),,inactive,inactive,inactive,
COc1cc(/C=C(\C#N)C(=O)Nc2nnc(C(F)(F)F)s2)ccc1OCc1ccc(C(F)(F)F)cc1C(F)(F)F,,,,inactive,inactive
O=c1[nH]c2cc(Cl)ccc2c(O)c1-c1ccc(Oc2ccccc2)cc1,8.91 µM (active),inactive,inactive,,

SMILES,Potency [1],Potency [2],Potency [3],outcome [4],outcome [5]
NCC(O)c1ccc(O)c(O)c1 (centres undefined),inactive,,inactive,,
CCN(CC)CCCCCCCCOC(=O)c1cc(OC)c(OC)c(OC)c1,,inactive,inactive,inactive,
CCCCCC(O)CCCC(=O)O (centres undefined),inactive,inactive,inactive,,
O=C(O)C1=CC(=C(c2ccc(O)c(C(=O)O)c2)c2ccc(O)c(C(=O)O)c2)C=CC1=O,,89.1 µM (active),,inactive,
CN1CCc2cc(Cl)c(O)cc2[C@@H](c2ccccc2)C1,inactive,inactive,inactive,,
NCCCNCCCCNCCCN,inactive,inactive,inactive,,
N=C(N)SCCN,inactive,inactive,inactive,,
CCC1(O)CC2CN(CCc3c([nH]c4ccccc34)[C@@](C(=O)OC)(c3cc4c(cc3OC)N(C)C3[C@]45CCN4CC=C[C@@](CC)([C@@H](OC(C)=O)[C@]3(O)C(=O)OC)[C@H]45)C2)C1 (some centres undefined),,inactive,inactive,,
CCCCCCCCCCCCCCC[C@H](O)[C@H](N)CO,,inactive,inactive,inactive,
CC(=O)NNC(=O)N1Cc2ccccc2Oc2ccc(Cl)cc21,,inactive,inactive,inactive,
Nc1ncnc2c1c(-c1ccc(Oc3ccccc3)cc1)cn2C1CCCC1,,,inactive,inactive,
CNCCNS(=O)(=O)c1cccc2cnccc12,,inactive,inactive,inactive,
Cc1ccccc1/C=C/C1=NCCN1,,inactive,inactive,,
O=c1[nH]c2ccccc2c2ccccc12,,inactive,inactive,inactive,
Clc1nccc2c1ccc1ccccc12,,inactive,inactive,,
N#CC(=C(\N)Sc1ccccc1N)/C(C#N)=C(/N)Sc1ccccc1N,,inactive,inactive,inactive,
N#Cc1cc([N+](=O)[O-])c2sc(C(N)=O)[n+]([O-])c2c1,,inactive,inactive,inactive,
CCCCCCCC/C=C\CCCCCCCC(=O)NCCc1ccc(O)c(O)c1,,inactive,inactive,inactive,
CC(C)(CO)Cc1cc(C(C)(C)C)c(O)c(C(C)(C)C)c1,,inactive,inactive,inactive,
CC#CCOC(=O)c1c(C)nc2sc3c(c2c1N)CCC(O)C3 (centres undefined),,inactive,inactive,inactive,
N#C/C(=C\c1ccc(O)c(O)c1)C(=O)NCCc1ccccc1,,inactive,inactive,inactive,
CC[C@@H]1Cc2cc(O)ccc2C2=C1c1ccc(O)cc1C[C@H]2CC,,inactive,inactive,inactive,
CCCCCCCCCCCCCCCCCCOC[C@H](COP(=O)([O-])OCC[N+](C)(C)C)OC,,inactive,inactive,,
NC(=Nc1ccccc1)NC(=O)c1nc(Cl)c(N)nc1N,,inactive,inactive,inactive,
CC(=O)SC1CC2=CC(=O)CC[C@]2(C)C2CC[C@@]3(C)C(CC[C@@]34CCC(=O)O4)C12 (some centres undefined),,inactive,inactive,inactive,
